For orientation: inhibition means the change of the read-out against control, counted positive when it falls.

This is an account of results in ChEMBL document CHEMBL3433997, “St. Jude Leishmania screening dataset” (2016).

In this assay the target is Glucose transporter (Leishmania mexicana) (UniProt O61059). In words: ST_JUDE_LEISH: Cytotoxicity at 2uM final concentration against transgenic Leishmania Mexicana promastigotes LmGT2 that are glucose transport deficient and complemented with the L. Mexicana glucose transporter 2. Activity is measured by DNA content using SYBR green in vitro. Type of assay: functional.
As for `CNCC(C)(C)c1nc(-c2ccc(Cl)c(O)c2)c(-c2ccncc2)[nH]1`, the inhibition is -3.28%.
Under `CCn1c(C)c(C)c2cc(C(=O)Nc3ccon3)ccc21` stands 0.74%.
Under `O=C(N[C@@H](CC1CCCCC1)C(=O)NC1CCCCCC1)c1ccc(O)c(-c2ccc(Cl)c(Cl)c2)c1` stands 0.88%.
Regarding `COc1ccc2nccc([C@@H](O)CN3CCC(NCCOc4ccncc4)CC3)c2c1`, the inhibition is -0.87%.
Under `CN(C)CCN(C)C(=O)c1cc(-c2ccncc2)c(-c2ccc(Cl)c(O)c2)o1` stands 6.77%.
`COc1ccc2c(NN=Cc3ccccn3)ccnc2c1`: the inhibition is 11.3%.
As for `Cc1ccc(C)c(NC(=O)Nc2ccc(Nc3nc(C)cc(N4CCOCC4)n3)cc2)c1`, the figure is -5.61%; as for `N#Cc1ccc(NC(=O)N2CCCN(CCCCCNC(=O)/C=C/c3ccc(Cl)c(Cl)c3)CC2)cc1`, 5.16%.
As for `O=C(Cn1c(CCc2cccc(F)c2F)nc(=O)c2ccccc21)N(CCCN1CCCCC1)Cc1ccc(-c2ccc(C(F)(F)F)cc2)cc1`, the figure is 1.99%.
As to `COc1cc2ncnc(Nc3ccc(Br)c(Cl)c3)c2cc1OC`, the inhibition came out at 3.09%.
Under `O=C(NCc1cccc2ccccc12)c1ccc(CNC2CCN(Cc3ccccc3)CC2)cc1` stands 4.22%; under `CN1CCN(CCCN(Cc2cccc(-c3ccc(CNCCc4ccccc4)cc3)c2)C(=O)c2cccs2)CC1`, 3.91%; under `O=C(Nc1ccc(OC2CCN(Cc3ccc(F)cc3)C2)c(Cl)c1)c1ccc(F)cc1` (stereo not given), -1.62%.
Under `Fc1ccc2[nH]c(-c3ccc(-c4cccc(CN5CCC(CCN6CCCCC6)CC5)c4)cc3)nc2c1` stands 0.37%; under `CC(=O)c1ccc(-c2ccc(C(=O)NCCCCN3CCC(c4ccc5c(c4O)CCCC5)CC3)cc2)cc1`, 1.3%; under `Cc1ccc(Nc2cc(C)nn2-c2nc(C)cc(O)n2)cc1`, 67.6%.
On to `N=C(N)c1ccc(NN=Cc2ccc(Oc3ccc(C(=N)N)cc3)cc2)cc1`, for which the inhibition turned out to be 0.79%.
As for `O=C(NCCN1CCCC1)N1CCCN(c2ncnc3cc(-c4ccc(Cl)cc4)sc23)CC1`, the figure is 0.08%; as for `COc1ccc(N2CCN(c3nc(N)c4cc(OC)c(OC)cc4n3)CC2C)cc1` (stereo not given), -0.49%.
As for `CN1CCN(Cc2ccc(-c3ccc4c(Nc5ccc(F)cc5Cl)ccnc4c3)o2)CC1`, the inhibition stood at 1.39%.
As for `O=C(Nc1ccc2nc3n(c(=O)c2c1)CCCCC3)C(=O)N1CCC(Cc2ccccc2)CC1`, the figure is -0.44%; as for `COc1ccc(CCNC(=O)c2cc3c(=O)n4cccc(C)c4nc3n(C)c2=N)cc1`, 15.2%; as for `Cc1cccc2nc(-c3ccc(-c4ccc(CN5CCCC(N)C5)cc4)s3)[nH]c12` (stereo not given), 0.74%.
As for `C=C(C)Cn1cc(C2CCN(CCN3CCC(CNC(=O)c4ccc(-c5ccc(C#N)cc5)cc4)CC3)CC2)c2ccccc21`, the figure is 5.17%.
For `Fc1ccc2[nH]c(-c3ccccc3)nc2c1CN1CCC(N2CCCC2)CC1`, the inhibition is 2.29%.
For `Cc1ccc(C2(CN3CCC(NC(=O)c4cc[nH]n4)CC3)CCCCC2)cc1`, the inhibition is -0.05%.
For `Cc1cccc(C)c1N1CCN(C2CCC(NC(=O)/C=C/c3ccccc3)CC2)CC1` (stereo not given), the inhibition is 1.49%.
Regarding `O=C(CCCCCNC(=O)c1ccc(O)c(-c2ccc(Cl)c(Cl)c2)c1)NCc1cccc2ccccc12`, the inhibition was 3.98%.
For the compound `Cc1ccc(CNC(=O)[C@H](CCCN)Nc2nc(NCC3CCCCC3)ncc2C)cc1`, the inhibition was 2.97%.
As for `CNC(=O)c1c(NC(=O)c2cccs2)sc2c1CCCC2`, the figure is 1.44%; as for `Cc1cc(N/N=C/c2ccccc2[N+](=O)[O-])c2ccc(F)cc2n1`, 1.62%.
Under `CC1CCCN(S(=O)(=O)c2cc(Br)cc3c2N(C(=O)C2CC2)CC3)C1` (stereo not given) stands 1.02%; under `Cc1cc(NC(=O)Nc2cccc(C#N)c2)c2ccccc2n1`, 3.04%; under `CC(=O)c1ccccc1OCCSc1nnc(Cc2cccs2)n1C1CCCCC1`, 1.75%.
On to `CC(Cc1ccc(NC(=O)c2ccc(CC(C)NCc3ccc(Cl)cc3)cc2)cc1)NCCc1cccc(Cl)c1` (stereo not given), for which the inhibition was 1.33%.
As for `NC1=NC(c2ccccc2)(c2ccccc2)C(=O)N1Cc1ccccc1Br`, the figure is 6.62%; as for `O=C(NC1CCC(N2CCN(c3cccc(C(F)(F)F)c3)CC2)CC1)c1cc2ccccc2[nH]1` (stereo not given), 5.57%.
Under `CCCN1CCN(CCNC(=O)c2cccc(Nc3nccc(Nc4ccc(Oc5ccccc5)cc4)n3)c2)CC1` stands 1.04%.
Under `CC1(C)NC(N)=NC(=N)N1OCCc1cccc2ccccc12` stands 4.71%.
With `CC1(C)NC(N)=NC(=N)N1OCc1cccc(Cl)c1Cl`, the inhibition came out at 2.46%.
